Here are results for seven molecules from PubChem BioAssay (Tox21).

Experiment [1] is described as follows: Nuclear factor erythroid 2-related factor 2/antioxidant responsive element (Nrf2/ARE) small molecule agonists: qHTS cell viability counter screen in human keratinocytes (AID 1919968; active = well fitted curve in the direction sought with a large enough effect in the repeat runs; an effect the other way counts as inactive or inconclusive; also: nearly all actives have a fitted effect of over 55% in size). In short, it runs like this:
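Stably transfected HaCaT (KeratinoSens), 1,500/well. Test agents in DMSO were applied for 23 h, 37 C/5% CO2. CellTiter-Fluor was incubated 1 h before the fluorescence read.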

The nature of experiment [2]: Nuclear factor erythroid 2-related factor 2/antioxidant responsive element (Nrf2/ARE) small molecule agonists: luciferase reporter gene qHTS assay in human keratinocytes (AID 1919969). Also: nearly all actives have a fitted effect of over 35% in size.
Experiment [3] deals with Gonadotropin-releasing hormone receptor (Homo sapiens) (UniProt P30968). The experiment in a line: Human gonadotropin-releasing hormone receptor (GnRHR) small molecule agonists, calcium flux assay in GnRHR-HEK293 cells (AID 1920063). Also: nearly all actives have a fitted effect of over 35% in size. In short, it runs like this: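 Stable human GnRHR HEK293 line. 18 h plating, then calcium dye for 1 h at 37 C. Agonist-mode compound addition from DMSO stocks; fluorescence monitored 3 min.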

Experiment [4] has as its target KiSS-1 receptor (Homo sapiens) (UniProt Q969F8). The experiment in a line: Human kisspeptin (KISS1R) small molecule agonists, calcium flux assay in KISS1R-HEK293 cells (AID 1920064; active = well fitted curve in the direction sought with a large enough effect in the repeat runs; an effect the other way counts as inactive or inconclusive). In short, it runs like this: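 After overnight (18 h) culture at 37 C/5% CO2, human KISS1R-HEK293 cells received calcium dye for 1 h, then test compound; emission at 540 nm (excitation 480 nm) was tracked for 3 min.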

Experiment [5] can be described thus: G protein-coupled receptor (GPCR) small molecule agonists, calcium flux assay: HEK293 wild type cell line counter screen (AID 1920065). In short, it runs like this:
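Following 18 h incubation at 37 C/5% CO2, plates got calcium dye for 1 h; compounds, ATP or DMSO were then pinned in and fluorescence followed kinetically (480/540 nm).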

The nature of experiment [6]: p53 small molecule agonists, cell-based qHTS assay with human liver microsomes: qHTS cell viability counter screen (AID 1963579). Also: nearly all actives have a fitted effect of over 45% in size. In short, it runs like this: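 Metabolic activation used human liver microsomes and NADPH, both 0.5 mg/mL final, over 16 hours at 37 C on p53RE-bla cells (4,000/well). Cytotoxicity measured by CellTiter-Glo luminescence, 30 min at room temperature.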

Experiment [7] can be described thus: p53 small molecule agonists, cell-based qHTS assay with rat liver microsomes: qHTS cell viability counter screen (AID 1963580). Also: nearly all actives have a fitted effect of over 45% in size. In short, it runs like this: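 After the beta-lactamase ratio was read, CellTiter-Glo was added to the same wells and luminescence measured at 30 min; cells had been treated 16 h at 37 C with compounds, rat liver microsomes and NADPH (0.5 mg/mL final each).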

Experiment [8] in a line: p53 small molecule agonists, cell-based qHTS assay: qHTS cell viability counter screen (AID 1963581). Also: nearly all actives have a fitted effect of over 45% in size. In short, it runs like this:
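qHTS counter screen: 16 h compound exposure at 37 C of p53RE-bla HCT-116 cells (4,000 per well, seeded 5 h prior), cell viability by ATP luminescence.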

In experiment [9] the target is 5-hydroxytryptamine receptor 2A (Homo sapiens) (UniProt P28223). Briefly: 5-hydroxytryptamine receptor 2A (HTR2A) small molecule antagonists, cell-based qHTS assay (AID 1963586). Also: nearly all actives have a fitted effect of over 45% in size. In short, it runs like this: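 CHO cells stably expressing human HTR2A were plated for 18 h at 37 C, then loaded with calcium dye for 1 h. Compounds were preincubated 5 min at room temperature before DOI (4 nM solution) was added. Kinetic fluorescence was read for 3 min.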

Experiment [10] has the same target. Briefly: 5-hydroxytryptamine receptor 2A (HTR2A) small molecule agonists, cell-based qHTS assay (AID 1963587). Also: nearly all actives have a fitted effect of over 30% in size. A digest of the protocol: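 CHO cells stably expressing human HTR2A, plated 18 h, loaded with calcium dye 1 h at 37 C. Agonist mode: compounds added and intracellular calcium fluorescence recorded kinetically for 2 min at 1 sec intervals.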
Experiment [11] has as its target Muscarinic acetylcholine receptor M1 (Homo sapiens) (UniProt P11229). The experiment in a line: Cholinergic receptor muscarinic 1 (CHRM1) small molecule antagonists, cell-based qHTS assay (AID 1963588). Also: nearly all actives have a fitted effect of over 40% in size. Also: potency is read from the fitted curve at half-maximal effect. In short, it runs like this:
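Compounds were tested at 15 concentrations in three independent runs. Dye-loaded CHRM1-CHO cells were exposed 5 min at room temperature before stimulation by acetylcholine added at 50nM. Intracellular calcium was read kinetically on FDSS for 3 min.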

Experiment [12] shares this target. Briefly: Cholinergic receptor muscarinic 1 (CHRM1) small molecule agonists, cell-based qHTS assay (AID 1963589). Also: nearly all actives have a fitted effect of over 35% in size. A digest of the protocol:
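Kinetic fluorescence (1 s intervals) of calcium-sensitive dye in human M1 CHO cells after compound addition; cells pre-incubated 18 h at 37 C/5% CO2 and dye-loaded 1 h.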

Experiment [13] in a line: cAMP Responsive Elements (CRE) small molecule antagonists, cell-based qHTS assay (AID 1963591; active = well fitted inhibition curve with a large enough effect in the signal ratio in the repeat runs, not every such curve was filed as active; the % refers to the signal ratio). A digest of the protocol:
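Reporter line CRE-bla HEK 293T in dialyzed-FBS DMEM; cells preincubated 18 h, treated 3 h with compound plus NKH477 (0.25 uM final); LiveBLAzer FRET, 2 h RT.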

The target of experiment [14] is Beta-2 adrenergic receptor (Homo sapiens) (UniProt P07550). The experiment in a line: Adrenergic beta2 receptor (ADRB2) small molecule antagonists, cell-based qHTS assay (AID 1963592). Also: series mostly up to about 92 µM; nearly all actives have a fitted effect of over 50% in size. A digest of the protocol:
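Assay format: CHO-ADRB2 cells, 18-20hr seeding at 37C/5% CO2, then compound plus 1nM isoproterenol agonist mix for 0.5hr RT. Homogeneous time-resolved fluorescence cAMP detection after 1hr, expressed as 665/615 nm ratio.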

Experiment [15] deals with D(2) dopamine receptor (Homo sapiens) (UniProt P14416). The experiment in a line: Dopamine D2 receptor (DRD2) small molecule agonists, cell-based qHTS assay (AID 1963594). Also: nearly all actives have a fitted effect of over 35% in size. In short, it runs like this:
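HEK293 cells stably expressing human DRD2, pre-treated with PDE inhibitor Ro20-1724 (0.1 mM final) and compound 10 min at room temperature, then stimulated with NKH477 (200nM […]) for 30 min. cAMP read by HTRF (665/620 nm).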

Experiment [16] shares this target. Briefly: Dopamine D2 receptor (DRD2) small molecule antagonists, cell-based qHTS assay (AID 1963595; active = well fitted inhibition curve with a large enough effect in the signal ratio in the repeat runs, with a control signal flat; the % refers to the signal ratio). In short, it runs like this: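 Antagonism was scored as restored cAMP in HEK293-DRD2 cells. These cells were stimulated with 200 nM NKH477 and 12 nM quinpirole for 30 min at room temperature, in the presence of 0.1 mM Ro20-1724.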
Experiment [17] concerns the target Beta-2 adrenergic receptor (Homo sapiens) (UniProt P07550). The experiment in a line: Adrenergic beta2 receptor (ADRB2) small molecule agonists, cell-based qHTS assay (AID 1963593).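 Also: CHO cells stably overexpressing human ADRB2.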 A digest of the protocol: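 CHO cells stably over-expressing ADRB2 were plated overnight at 37C, then dosed with compounds plus a stimulation mix containing 100uM IBMX and 25uM Ro-20-1724 for 0.5hr at room temperature. cAMP was measured by HTRF competition, 1hr.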

Experiment [18] in a line: cAMP Responsive Elements (CRE) small molecule agonists, cell-based qHTS assay (AID 1963590). In short, it runs like this: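 Test agents in DMSO were incubated 3 h at 37 C/5% CO2 with CRE-bla HEK 293T cells seeded 18 h earlier; LiveBLAzer B/G FRET substrate was added and read after 2 h at room temperature.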

Values without a mark were called inactive. Results filed as inconclusive are left out. Active and inactive are the calls of the source. Unless noted, calls follow the shape of the full dose curve.

Sequence of KiSS-1 receptor (Homo sapiens) (Q969F8 whole entry, looked up): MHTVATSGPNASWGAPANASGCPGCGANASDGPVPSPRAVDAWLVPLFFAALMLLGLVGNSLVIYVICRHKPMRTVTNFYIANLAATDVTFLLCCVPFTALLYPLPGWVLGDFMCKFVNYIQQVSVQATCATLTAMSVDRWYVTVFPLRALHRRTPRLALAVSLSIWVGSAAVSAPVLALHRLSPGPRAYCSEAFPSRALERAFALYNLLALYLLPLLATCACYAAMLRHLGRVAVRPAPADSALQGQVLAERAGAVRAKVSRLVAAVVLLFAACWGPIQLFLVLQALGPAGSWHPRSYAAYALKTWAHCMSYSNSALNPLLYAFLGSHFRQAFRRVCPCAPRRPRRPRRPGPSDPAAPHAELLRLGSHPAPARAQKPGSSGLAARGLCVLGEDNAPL
Sequence of Beta-2 adrenergic receptor (Homo sapiens) (P07550 whole entry, looked up): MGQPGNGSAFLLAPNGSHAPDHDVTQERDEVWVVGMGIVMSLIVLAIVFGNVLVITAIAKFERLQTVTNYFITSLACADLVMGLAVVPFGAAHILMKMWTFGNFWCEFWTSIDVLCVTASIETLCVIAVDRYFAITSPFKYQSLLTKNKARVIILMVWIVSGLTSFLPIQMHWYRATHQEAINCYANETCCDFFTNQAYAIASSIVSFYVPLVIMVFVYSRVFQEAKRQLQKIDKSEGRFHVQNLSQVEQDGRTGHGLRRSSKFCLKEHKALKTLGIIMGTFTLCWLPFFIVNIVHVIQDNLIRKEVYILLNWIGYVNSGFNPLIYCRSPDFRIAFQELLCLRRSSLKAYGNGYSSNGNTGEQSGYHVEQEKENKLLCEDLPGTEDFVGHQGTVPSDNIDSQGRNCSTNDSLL
Sequence of Gonadotropin-releasing hormone receptor (Homo sapiens) (P30968 whole entry, looked up): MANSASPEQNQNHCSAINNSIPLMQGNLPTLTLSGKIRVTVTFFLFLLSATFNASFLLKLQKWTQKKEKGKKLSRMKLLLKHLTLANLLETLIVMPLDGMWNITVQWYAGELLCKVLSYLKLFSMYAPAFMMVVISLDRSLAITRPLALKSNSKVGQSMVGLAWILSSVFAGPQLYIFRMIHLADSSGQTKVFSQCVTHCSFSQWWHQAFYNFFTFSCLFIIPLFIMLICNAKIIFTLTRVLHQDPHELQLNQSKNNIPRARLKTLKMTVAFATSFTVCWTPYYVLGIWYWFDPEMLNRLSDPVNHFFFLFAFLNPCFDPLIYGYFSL
Sequence of D(2) dopamine receptor (Homo sapiens) (P14416 whole entry, looked up): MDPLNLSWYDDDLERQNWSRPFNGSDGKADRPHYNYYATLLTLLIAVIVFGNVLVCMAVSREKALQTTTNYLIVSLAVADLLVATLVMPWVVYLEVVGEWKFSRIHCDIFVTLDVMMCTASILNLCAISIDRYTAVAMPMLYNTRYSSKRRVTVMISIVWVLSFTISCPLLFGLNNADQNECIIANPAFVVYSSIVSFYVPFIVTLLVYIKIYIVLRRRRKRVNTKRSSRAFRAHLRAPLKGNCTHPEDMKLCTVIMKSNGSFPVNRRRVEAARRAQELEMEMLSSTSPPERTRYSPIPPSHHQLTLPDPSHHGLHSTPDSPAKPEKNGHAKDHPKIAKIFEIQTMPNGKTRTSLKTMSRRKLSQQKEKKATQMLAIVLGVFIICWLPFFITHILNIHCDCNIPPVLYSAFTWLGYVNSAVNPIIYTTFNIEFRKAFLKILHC
Sequence of 5-hydroxytryptamine receptor 2A (Homo sapiens) (P28223 whole entry, looked up): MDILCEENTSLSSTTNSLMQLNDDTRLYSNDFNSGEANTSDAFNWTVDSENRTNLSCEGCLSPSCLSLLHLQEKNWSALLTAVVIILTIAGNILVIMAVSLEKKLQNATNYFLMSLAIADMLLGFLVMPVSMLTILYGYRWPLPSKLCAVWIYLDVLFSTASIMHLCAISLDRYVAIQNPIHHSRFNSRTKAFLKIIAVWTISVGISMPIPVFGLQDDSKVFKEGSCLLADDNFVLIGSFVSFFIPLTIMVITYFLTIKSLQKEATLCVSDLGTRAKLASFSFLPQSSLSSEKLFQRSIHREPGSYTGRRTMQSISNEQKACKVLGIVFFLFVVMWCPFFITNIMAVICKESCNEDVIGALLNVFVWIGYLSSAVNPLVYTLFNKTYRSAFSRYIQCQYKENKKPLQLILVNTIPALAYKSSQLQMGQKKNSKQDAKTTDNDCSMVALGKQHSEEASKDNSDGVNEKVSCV
Sequence of Muscarinic acetylcholine receptor M1 (Homo sapiens) (P11229 whole entry, looked up): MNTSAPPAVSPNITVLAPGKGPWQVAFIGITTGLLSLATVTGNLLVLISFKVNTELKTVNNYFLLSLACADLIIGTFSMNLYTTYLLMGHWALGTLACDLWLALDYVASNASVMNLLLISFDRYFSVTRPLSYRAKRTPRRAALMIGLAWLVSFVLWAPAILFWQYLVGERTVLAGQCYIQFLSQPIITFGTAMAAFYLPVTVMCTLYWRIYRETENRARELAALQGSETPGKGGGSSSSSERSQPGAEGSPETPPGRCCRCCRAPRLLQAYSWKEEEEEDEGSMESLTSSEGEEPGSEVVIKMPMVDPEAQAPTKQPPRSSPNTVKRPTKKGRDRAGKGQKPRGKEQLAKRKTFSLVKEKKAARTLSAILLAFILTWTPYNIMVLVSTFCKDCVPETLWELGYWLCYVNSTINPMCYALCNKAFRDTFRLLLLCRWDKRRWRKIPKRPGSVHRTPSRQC

As to `CCCCNCC`, the Potency result in experiment [1], in experiment [2], in experiment [3], in [4], in experiment [5] and in [6] was “inactive” in each case. For the same molecule, the Potency result in experiment [7], in [8], in [9], in [10], in [11] and in experiment [12] was “inactive” each time. In addition, the Potency result in [13], in experiment [14], in experiment [15] and in [16] was “inactive” in each case.
Take `CC(=O)NNC(C)=O`: the Potency result in experiment [1], in experiment [2], in experiment [3], in experiment [4], in experiment [5] and in experiment [6] was “inactive” in each case. Moreover, the Potency entry in [7], in experiment [8], in [9], in experiment [10], in experiment [11] and in [12] was “inactive” in each case. Also, the Potency entry in experiment [13], in [14], in experiment [17], in experiment [15] and in experiment [16] was “inactive” each time.
As to `C/C=C(\C)C(C)=O`, the Potency entry in experiment [1], in [2], in experiment [3], in experiment [4], in experiment [5] and in [6] was “inactive” each time. Also, the Potency result in experiment [7], in experiment [8], in [9], in [10], in experiment [11] and in experiment [12] was “inactive” in each case. Further, the Potency result in [18], in experiment [14], in experiment [17], in experiment [15] and in experiment [16] was “inactive” throughout.
In the case of `CN(C)CCCO[C@@H]1[C@H]2OC(C)(C)O[C@H]2O[C@@H]1C(O)CO` (stereo partly specified), the Potency entry in experiment [1], in [2], in [3], in [4], in experiment [5] and in experiment [6] was “inactive” each time. Moreover, the Potency result in experiment [7], in experiment [8], in [9], in experiment [10], in experiment [11] and in experiment [12] was “inactive” in each case. The Potency entry in experiment [18], in [14], in experiment [17], in experiment [15] and in experiment [16] was “inactive” each time.
Take `CC(=O)OCC1=C(C(=O)O)N2C(=O)[C@@H](NC(=O)CSc3ccncc3)[C@H]2SC1`: the Potency entry in experiment [1], in experiment [2], in experiment [3], in [4], in experiment [5] and in experiment [6] was “inactive” throughout. Also, the Potency entry in experiment [7], in experiment [8], in [9], in experiment [10], in [11] and in [12] was “inactive” each time. Moreover, the Potency result in experiment [13], in [14], in experiment [17], in [15] and in experiment [16] was “inactive” throughout.
On to `NCCCC(N)(C(=O)O)C(F)F` (stereo unspecified), for which the Potency entry in experiment [1], in experiment [2], in experiment [3], in experiment [4], in experiment [5] and in experiment [6] was “inactive” throughout. In addition, the Potency entry in [7], in experiment [8], in experiment [9], in [10], in [12] and in experiment [18] was “inactive” in each case. Moreover, the Potency result in experiment [14], in experiment [17], in [15] and in experiment [16] was “inactive” each time. Moreover, in experiment [11], the Potency was 163 nM (active).
Take `COc1cc(Cl)c(OC)cc1N`: the Potency result in [1], in experiment [2], in experiment [3], in experiment [4], in experiment [5] and in [6] was “inactive” throughout. For the same molecule, the Potency result in experiment [7], in experiment [8], in experiment [9], in experiment [10], in experiment [11] and in experiment [12] was “inactive” each time. Moreover, the Potency result in experiment [18], in experiment [15] and in experiment [16] was “inactive” each time.
